In PubChem BioAssay:
Activity calls are given as the source filed them.

Experiments:
[1] = compound effects on lung adenocarcinoma cell viability – A549, calcein-AM fluorescence, 48 h, basal, profiling panel (AID 1162); conditions: higher = more signal
[2] = compound effects on differentiated 3T3-L1 adipocyte viability – cell-based, 3T3-L1 adipocytes, calcein-AM fluorescence, 48 h, basal, profiling panel (AID 1163); conditions: 3T3-L1 adipocytes viability, higher = more signal
[3] = compound effects on hepatocellular carcinoma cell viability – HepG2, calcein-AM fluorescence, 48 h, basal, profiling panel (AID 1164); conditions: higher = more signal
[4] = compound effects on multiple myeloma cell viability – MM1S, calcein-AM fluorescence, 48 h, basal, profiling panel (AID 1165); conditions: higher = more signal
[5] = calcein-AM signal in unstimulated myeloma cells – cell-based, calcein-AM fluorescence, 48 h, PK04 Diversity Set, profiling panel (AID 1166); conditions: RPMI8226 myeloma viability, higher = more signal;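 further: cells grown under basal conditions without added stimulus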
[6] = JC-1 mitochondrial signal, unstimulated HepG2 cells – cell-based, JC-1 fluorescence, 24 h, 100 nL compound, profiling panel (AID 1167); conditions: HepG2 mitochondrial potential, higher = more signal
[7] = JC-1 mitochondrial signal, unstimulated adipocytes – cell-based, JC-1 fluorescence, 3T3-L1 adipocytes, 24 h, 100 nL compound, profiling panel (AID 1168); conditions: JC-1 mitochondrial fluorescence, higher = more signal, called active from +8 up or from −8 down
[8] = JC-1 mitochondrial signal, unstimulated myeloma cells – cell-based, JC-1 fluorescence, RPMI8226, 24 h, 100 nL compound, profiling panel (AID 1169); conditions: JC-1 mitochondrial potential fluorescence, higher = more signal
[9] = JC-1 mitochondrial signal, unstimulated MM1S myeloma – cell-based, JC-1 fluorescence, 24 h, 100 nL compound, profiling panel (AID 1170); conditions: MM1S mitochondrial potential, higher = more signal
[10] = resazurin metabolic signal in A549 cells – cell-based, resazurin fluorescence, 24 h, PK04 Diversity Set, profiling panel (AID 1171); conditions: A549 viability, higher = more signal, called active from +8 up or from −8 down
Further: test concentration not given here.

C=CCOC(=O)[C@H]1[C@@H]2C(=O)O[C@@H](c3ccccc3)[C@@H](c3ccccc3)N2[C@@H](c2ccc(OCCOC(=O)[C@H]3C[C@H]4C(=O)N5CCC[C@H]5C(=O)N4[C@H]3c3cccc(OCCO)c3)cc2)[C@]12C(=O)Nc1ccc(I)cc12
z-score [1]: -0.0113 | z-score [2]: 0.199 | z-score [3]: 0.144 | z-score [4]: 0.817 | z-score [5]: -0.452 | z-score [6]: -0.0589 | z-score [7]: -0.518 (inactive) | z-score [8]: -0.855 | z-score [9]: -0.122 | z-score [10]: 0.9 (inactive)

COc1ccc([Si](C)(C)[C@H]2[C@H](CCO)O[C@@]3(C(=O)N(Cc4cccc(NC(=O)[C@H](C)O)c4)c4ccccc43)[C@@H]2C)cc1
z-score [1]: -2.82 | z-score [2]: -0.401 | z-score [3]: -4.52 | z-score [4]: -2.63 | z-score [5]: -4.36 | z-score [6]: -2.89 | z-score [7]: 1.46 (inactive) | z-score [8]: -1.02 | z-score [9]: -2.35 | z-score [10]: -4.28 (inactive)

CN1C(=O)C2C=CC(C(O)c3ccc(Br)cc3)N(N(c3ccccc3)c3ccccc3)C2C1=O (stereo not given)
z-score [1]: 1.78 | z-score [2]: -0.658 | z-score [3]: 1.37 | z-score [4]: 0.0222 | z-score [5]: -0.574 | z-score [6]: 0.232 | z-score [7]: -1.07 (inactive) | z-score [8]: 0.343 | z-score [9]: -0.654 | z-score [10]: -0.335 (inactive)

COC(=O)C1(C)C=C2C(=C(c3ccccc3)C(=O)C2C)CN1 (stereo not given)
z-score [1]: -1.3 | z-score [2]: -0.492 | z-score [3]: -1.26 | z-score [4]: -0.671 | z-score [5]: -1.49 | z-score [6]: -1.68 | z-score [7]: -2.71 (inactive) | z-score [8]: 0.2 | z-score [9]: -0.933 | z-score [10]: -0.72 (inactive)

CN1C(=O)[C@@]2(CCC(=O)OC(C)(C)C)N=C(c3ccc(OCCCO)cc3)O[C@H]2c2ccccc21
z-score [1]: 0.575 | z-score [2]: 1.36 | z-score [3]: -0.614 | z-score [4]: -1.85 | z-score [5]: -3.45 | z-score [6]: 0.543 | z-score [7]: -0.207 (inactive) | z-score [8]: -1.18 | z-score [9]: -0.696 | z-score [10]: -0.54 (inactive)

CC1(C)OCC(C(O)C2=CCCCC2=O)CO1 (stereo not given)
z-score [1]: -0.423 | z-score [2]: 1.76 | z-score [3]: 0.588 | z-score [4]: -0.402 | z-score [5]: -0.999 | z-score [6]: 1.28 | z-score [7]: -0.0827 (inactive) | z-score [8]: -0.606 | z-score [9]: 0.724 | z-score [10]: -0.939 (inactive)

Cn1c(=O)n2n(c1=O)[C@H]1[C@H](O)[C@@H]3O[C@@H]3C(=NOC[C@@H](O)COCc3ccco3)[C@H]1CC2
z-score [1]: 0.981 | z-score [2]: 0.323 | z-score [3]: 1.41 | z-score [4]: 0.287 | z-score [5]: 0.588 | z-score [6]: 1.41 | z-score [7]: -0.439 (inactive) | z-score [8]: -0.402 | z-score [9]: -0.397 | z-score [10]: -0.195 (inactive)

CCOC(=O)CCN1C(=O)[C@H]2[C@H]3[C@H](O)[C@H](O)CC(=NOC[C@@H](O)COCc4ccco4)[C@@H]3CC[C@H]2C1=O
z-score [1]: 0.14 | z-score [2]: 0.171 | z-score [3]: -0.324 | z-score [4]: 0.366 | z-score [5]: 0.557 | z-score [6]: -0.906 | z-score [7]: -0.125 (inactive) | z-score [8]: -0.393 | z-score [9]: -0.49 | z-score [10]: -0.397 (inactive)

CC(=O)OC[C@H]1O[C@H](CCON=C[C@@H](C)[C@H](OCc2ccccc2)C(C)C)C=C[C@@H]1OC(C)=O
z-score [1]: -0.606 | z-score [2]: -0.52 | z-score [3]: -0.737 | z-score [4]: -0.09 | z-score [5]: -0.5 | z-score [6]: -1.26 | z-score [7]: -0.801 (inactive) | z-score [8]: -0.0185 | z-score [9]: 0.0314 | z-score [10]: 0.0793 (inactive)

CC(C)[C@@H](OCc1ccccc1)[C@H](C)C=NOC[C@@H](C)[C@H](OCc1ccccc1)C(C)C
z-score [1]: 0.243 | z-score [2]: -0.231 | z-score [3]: -0.661 | z-score [4]: 0.27 | z-score [5]: 0.0507 | z-score [6]: -0.245 | z-score [7]: -0.149 (inactive) | z-score [8]: 0.0367 | z-score [9]: -0.0858 | z-score [10]: -0.689 (inactive)

O=C1[C@H]2[C@H]3[C@H](O)[C@H](O)CC(=NOC[C@@H](O)COCc4ccco4)[C@@H]3CC[C@H]2C(=O)N1c1ccc(F)cc1F
z-score [1]: -0.2 | z-score [2]: 0.165 | z-score [3]: -1.22 | z-score [4]: 0.136 | z-score [5]: -1.11 | z-score [6]: 0.42 | z-score [7]: -0.116 (inactive) | z-score [8]: -0.0126 | z-score [9]: -0.221 | z-score [10]: 0.24 (inactive)

O=C1C[C@@H](O)[C@@H](O)[C@@H]2[C@@H]3C(=O)N(c4ccc(F)cc4F)C(=O)[C@@H]3CC[C@@H]12
z-score [1]: -0.294 | z-score [2]: -0.0367 | z-score [3]: 0.644 | z-score [4]: -0.701 | z-score [5]: -0.709 | z-score [6]: -0.56 | z-score [7]: -0.597 (inactive) | z-score [8]: -0.28 | z-score [9]: 0.959 | z-score [10]: 0.824 (inactive)

CO[C@@H]1COC(=O)CCC[C@@H](C)[C@H](OC)COC(=O)CCC[C@H]1C
z-score [1]: -0.378 | z-score [2]: -0.465 | z-score [3]: -0.125 | z-score [4]: -0.197 | z-score [5]: 0.239 | z-score [6]: -0.075 | z-score [7]: -0.996 (inactive) | z-score [8]: 0.822 | z-score [9]: -0.162 | z-score [10]: 0.183 (inactive)

CC(C)OC(=O)C=C1C[C@@H](c2ccc(C#N)cc2)O[C@@H](c2ccc(C#N)cc2)O1
z-score [1]: -0.301 | z-score [2]: 0.538 | z-score [3]: -0.0099 | z-score [4]: -2.29 | z-score [5]: -0.69 | z-score [6]: -1.06 | z-score [7]: -0.195 (inactive) | z-score [8]: -0.462 | z-score [9]: -2.22 | z-score [10]: 0.199 (inactive)

COC(=O)[C@@]1(Cc2ccc(F)cc2)[C@@H]2C(=CC(=O)[C@H]2CC(=O)C(=O)N(C)C)CN1C(=O)c1ccccc1
z-score [1]: -1.29 | z-score [2]: -1.34 | z-score [3]: 0.201 | z-score [4]: -1.24 | z-score [5]: -2.67 | z-score [6]: 2.62 | z-score [7]: 0.441 (inactive) | z-score [8]: -0.817 | z-score [9]: -2.01 | z-score [10]: -1.73 (inactive)

CC(C)=NOCc1cccc(-c2cc(-c3ccccc3)no2)c1
z-score [1]: -0.398 | z-score [2]: 0.0768 | z-score [3]: 0.0628 | z-score [4]: -1.06 | z-score [5]: -0.375 | z-score [6]: -0.499 | z-score [7]: -0.302 (inactive) | z-score [8]: -0.112 | z-score [9]: 0.354 | z-score [10]: -0.798 (inactive)

CCOC(=O)C1=CCC(c2cc3ccccc3[nH]2)NC1 (stereo not given)
z-score [1]: -0.35 | z-score [2]: -0.709 | z-score [3]: 1.08 | z-score [4]: 1.13 | z-score [5]: 0.255 | z-score [6]: 0.4 | z-score [7]: 1.17 (inactive) | z-score [8]: -0.0143 | z-score [9]: -1.26 | z-score [10]: -0.412 (inactive)

CC(C)CON=C1C[C@@H](O)[C@@H](O)[C@@H]2[C@@H]3C(=O)N([C@@H](C)c4ccccc4)C(=O)[C@@H]3CC[C@H]12
z-score [1]: 0.58 | z-score [2]: -0.297 | z-score [3]: -0.0223 | z-score [4]: 0.844 | z-score [5]: 0.933 | z-score [6]: 0.658 | z-score [7]: 0.341 (inactive) | z-score [8]: 0.53 | z-score [9]: -1.32 | z-score [10]: -0.511 (inactive)

COCCCNC(=O)[C@@]1(Sc2ccc(C)cc2)CC(=O)N(Cc2ccccc2)[C@@H]1c1ccc(CO)cc1I
z-score [1]: 1.17 | z-score [2]: 0.422 | z-score [3]: 0.264 | z-score [4]: -2.37 | z-score [5]: -1.94 | z-score [6]: 0.735 | z-score [7]: -0.253 (inactive) | z-score [8]: -0.617 | z-score [9]: -1.47 | z-score [10]: 0.491 (inactive)

CC1CC/C=C\[C@H]2OC34C=CCN(C(C)C)C(=O)[C@H]3N(CCCO)C(=O)[C@@H]4C2C(=O)O1 (stereo not given in full)
z-score [1]: -0.478 | z-score [2]: -0.156 | z-score [3]: -0.381 | z-score [4]: -0.929 | z-score [5]: 0.449 | z-score [6]: 0.486 | z-score [7]: 0.51 (inactive) | z-score [8]: -0.0642 | z-score [9]: 0.687 | z-score [10]: 0.385 (inactive)

O=C1[C@H]2[C@H]3[C@H](O)[C@H](O)CC(=NO[C@@H]4O[C@H](CO)[C@@H](O)[C@H](O)[C@H]4O)[C@H]3CC[C@H]2C(=O)N1C1CCCCC1
z-score [1]: -0.649 | z-score [2]: 0.034 | z-score [3]: -0.627 | z-score [4]: 0.206 | z-score [5]: 0.115 | z-score [6]: -0.871 | z-score [7]: -1.53 (inactive) | z-score [8]: 0.368 | z-score [9]: -0.11 | z-score [10]: 0.302 (inactive)

COc1ccc(O[C@H]2C=C[C@@H](c3ccccc3)O[C@@H]2COC(=O)CCC(C)=NOCC[C@@H]2C=C[C@H](OC(C)=O)[C@@H](COC(C)=O)O2)cc1
z-score [1]: -0.284 | z-score [2]: -0.699 | z-score [3]: -0.1 | z-score [4]: -0.919 | z-score [5]: -0.112 | z-score [6]: -0.359 | z-score [7]: 0.0763 (inactive) | z-score [8]: -0.55 | z-score [9]: -0.522 | z-score [10]: 0.369 (inactive)

O=C(NN=C1C[C@@H](O)[C@@H](O)[C@@H]2[C@@H]3C(=O)N(c4ccc(F)cc4F)C(=O)[C@@H]3CC[C@@H]12)OCc1ccccc1
z-score [1]: 0.166 | z-score [2]: -0.902 | z-score [3]: -0.903 | z-score [4]: 0.655 | z-score [5]: -0.768 | z-score [6]: -0.121 | z-score [7]: 1.2 (inactive) | z-score [8]: -0.353 | z-score [9]: -0.0309 | z-score [10]: -0.0526 (inactive)
